The values below come from PMC7862700, “An all-to-all approach to the identification of sequence-specific readers for epigenetic DNA modifications on cytosine”.

Holding throughout (experiment): DAPPL (digital affinity profiling via proximity ligation, sequencing); 10 mM Tris-HCl pH 7.5, 50 mM NaCl, 1 mM DTT, 4% glycerol, room temperature, 30 min; GST-TFs on glutathione beads, 16-mer random dsDNA library, 0.1% formaldehyde crosslink after washing; high values mean tight binding
Assay [1] concerns the target T1, FLI1 (Homo sapiens, UniProt Q01543 1-452).
T1 sequence: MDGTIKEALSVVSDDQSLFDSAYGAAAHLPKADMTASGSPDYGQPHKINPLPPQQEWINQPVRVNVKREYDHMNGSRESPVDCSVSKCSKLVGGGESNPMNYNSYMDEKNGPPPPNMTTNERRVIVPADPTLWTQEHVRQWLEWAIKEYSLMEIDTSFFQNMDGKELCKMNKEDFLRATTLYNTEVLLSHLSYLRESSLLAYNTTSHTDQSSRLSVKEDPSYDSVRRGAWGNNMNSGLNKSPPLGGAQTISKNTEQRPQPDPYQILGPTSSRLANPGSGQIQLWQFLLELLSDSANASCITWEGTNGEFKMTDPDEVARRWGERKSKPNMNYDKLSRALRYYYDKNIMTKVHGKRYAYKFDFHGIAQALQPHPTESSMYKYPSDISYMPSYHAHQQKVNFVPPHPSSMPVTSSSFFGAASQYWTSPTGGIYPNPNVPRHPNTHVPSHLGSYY
As to conditions: protein: recombinant; tags: N-terminal GST; dsDNA, one strand shown. The method in brief: (§1)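 In yeast, human transcription factors were expressed with a GST fusion, then pulled down on glutathione beads and given DNA barcodes. Pooled with a tag-only sample, they were exposed to 200 nmole of a 16-mer random double-stranded DNA library (Tris/NaCl/DTT/glycerol buffer, room temperature, 30 min), washed, crosslinked with 0.1% formaldehyde, proximity-ligated using BsaI/T4 ligase for 1 h at 37 °C, PCR-amplified and read on an Illumina NextSeq500. Each hexamer's frequency of reads for a factor, divided by the matching frequency for the tag-only sample, gives the binding signal.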

The target of assay [2] is T2, ELK1 (Homo sapiens, UniProt P19419 1-428).
T2 sequence: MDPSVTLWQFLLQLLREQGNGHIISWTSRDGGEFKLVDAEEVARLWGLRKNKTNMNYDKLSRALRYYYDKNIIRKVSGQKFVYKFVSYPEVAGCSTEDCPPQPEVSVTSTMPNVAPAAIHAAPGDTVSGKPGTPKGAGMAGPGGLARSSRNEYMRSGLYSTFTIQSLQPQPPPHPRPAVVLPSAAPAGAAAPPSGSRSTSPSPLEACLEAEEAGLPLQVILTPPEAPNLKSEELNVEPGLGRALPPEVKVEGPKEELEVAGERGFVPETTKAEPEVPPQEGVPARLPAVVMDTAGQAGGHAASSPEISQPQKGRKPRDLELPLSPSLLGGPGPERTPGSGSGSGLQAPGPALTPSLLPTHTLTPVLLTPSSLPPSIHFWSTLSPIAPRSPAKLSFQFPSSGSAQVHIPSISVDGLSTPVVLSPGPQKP
To be noted: protein: recombinant; tags: N-terminal GST; dsDNA, one strand shown. A digest of the protocol:
as §1

Assay [3] deals with T3, GABPA (Homo sapiens, UniProt Q06546 1-454).
T3 sequence: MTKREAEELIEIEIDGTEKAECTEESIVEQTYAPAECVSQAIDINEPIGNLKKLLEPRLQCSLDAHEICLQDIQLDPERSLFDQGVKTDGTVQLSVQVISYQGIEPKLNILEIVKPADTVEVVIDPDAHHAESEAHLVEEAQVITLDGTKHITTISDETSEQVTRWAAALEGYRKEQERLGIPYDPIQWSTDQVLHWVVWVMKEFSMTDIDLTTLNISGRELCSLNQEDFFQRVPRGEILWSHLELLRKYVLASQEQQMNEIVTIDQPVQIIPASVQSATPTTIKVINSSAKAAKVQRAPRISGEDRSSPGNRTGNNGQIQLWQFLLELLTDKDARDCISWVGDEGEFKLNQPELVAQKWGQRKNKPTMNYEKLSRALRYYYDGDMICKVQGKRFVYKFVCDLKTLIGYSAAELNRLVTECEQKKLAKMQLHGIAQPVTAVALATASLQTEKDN
As to conditions: protein: recombinant; tags: N-terminal GST; dsDNA, one strand shown. The method in brief: as §1

The target of assay [4] is T4, ERG (Homo sapiens, UniProt P11308 1-479).
T4 sequence: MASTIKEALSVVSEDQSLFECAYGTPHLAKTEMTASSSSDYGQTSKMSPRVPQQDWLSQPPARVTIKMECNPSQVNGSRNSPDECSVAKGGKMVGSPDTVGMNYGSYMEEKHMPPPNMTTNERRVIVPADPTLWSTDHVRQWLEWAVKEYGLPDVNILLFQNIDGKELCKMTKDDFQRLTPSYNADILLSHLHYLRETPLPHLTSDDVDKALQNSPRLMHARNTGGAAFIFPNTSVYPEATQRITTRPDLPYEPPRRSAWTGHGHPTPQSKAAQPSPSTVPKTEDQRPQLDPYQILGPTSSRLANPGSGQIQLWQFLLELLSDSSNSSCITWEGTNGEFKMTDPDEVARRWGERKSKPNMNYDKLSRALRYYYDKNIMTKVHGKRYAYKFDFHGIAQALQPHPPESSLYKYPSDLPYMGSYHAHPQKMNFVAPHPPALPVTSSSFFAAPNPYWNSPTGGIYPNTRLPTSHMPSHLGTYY
To be noted: protein: recombinant; tags: N-terminal GST; dsDNA, one strand shown. The method in brief:
as §1

Assay [5] deals with ELF1 (Homo sapiens, UniProt P32519 1-619). As to conditions: protein: recombinant; tags: N-terminal GST; dsDNA, one strand shown. A digest of the protocol: as §1
Chain of ELF1 (P32519 whole entry): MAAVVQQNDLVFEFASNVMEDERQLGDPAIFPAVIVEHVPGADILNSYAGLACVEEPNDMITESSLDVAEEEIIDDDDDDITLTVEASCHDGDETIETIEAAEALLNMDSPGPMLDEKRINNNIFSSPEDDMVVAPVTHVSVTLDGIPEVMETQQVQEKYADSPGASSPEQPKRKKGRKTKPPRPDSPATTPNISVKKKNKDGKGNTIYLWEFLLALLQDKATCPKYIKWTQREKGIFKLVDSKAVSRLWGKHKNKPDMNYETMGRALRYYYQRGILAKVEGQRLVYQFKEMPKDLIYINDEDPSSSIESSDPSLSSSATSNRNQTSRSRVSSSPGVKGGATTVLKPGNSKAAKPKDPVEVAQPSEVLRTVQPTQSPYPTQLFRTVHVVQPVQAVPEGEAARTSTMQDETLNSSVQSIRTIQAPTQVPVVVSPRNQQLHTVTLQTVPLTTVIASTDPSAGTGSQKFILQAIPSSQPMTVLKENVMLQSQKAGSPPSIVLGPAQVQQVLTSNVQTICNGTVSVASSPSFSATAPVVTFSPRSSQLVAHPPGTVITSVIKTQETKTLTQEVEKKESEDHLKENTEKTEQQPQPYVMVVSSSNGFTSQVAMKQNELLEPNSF
The target of assay [6] is T5, EHF (Homo sapiens, UniProt Q9NZC4 1-300).
T5 sequence: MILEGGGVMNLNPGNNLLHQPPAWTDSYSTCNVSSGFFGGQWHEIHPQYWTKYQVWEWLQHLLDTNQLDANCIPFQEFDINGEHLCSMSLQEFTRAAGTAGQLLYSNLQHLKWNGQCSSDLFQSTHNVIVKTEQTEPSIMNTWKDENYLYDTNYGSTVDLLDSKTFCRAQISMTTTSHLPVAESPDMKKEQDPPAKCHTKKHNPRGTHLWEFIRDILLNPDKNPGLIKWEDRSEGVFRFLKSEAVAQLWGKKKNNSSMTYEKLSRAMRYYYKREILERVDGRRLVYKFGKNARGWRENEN
To be noted: protein: recombinant; tags: N-terminal GST; dsDNA, one strand shown. A digest of the protocol: as §1

Assay [7] deals with SPI1 (Homo sapiens, UniProt P17947 1-270). To be noted: protein: recombinant; tags: N-terminal GST; dsDNA, one strand shown. A digest of the protocol:
as §1

The target of assay [8] is SPIB (Homo sapiens, UniProt Q01892 1-262). As to conditions: protein: recombinant; tags: N-terminal GST; dsDNA, one strand shown. A digest of the protocol: as §1
Chain of SPIB (Q01892 whole entry): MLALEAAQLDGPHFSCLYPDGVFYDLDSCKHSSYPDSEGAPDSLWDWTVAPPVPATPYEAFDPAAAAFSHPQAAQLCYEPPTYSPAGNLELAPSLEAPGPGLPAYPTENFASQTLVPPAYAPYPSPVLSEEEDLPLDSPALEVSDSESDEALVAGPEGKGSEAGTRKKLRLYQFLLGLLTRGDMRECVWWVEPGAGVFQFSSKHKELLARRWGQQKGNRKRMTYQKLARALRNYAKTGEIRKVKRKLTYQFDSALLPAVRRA
Assay [9] concerns the target T6, ELK3 (Homo sapiens, UniProt P41970 1-407).
T6 sequence: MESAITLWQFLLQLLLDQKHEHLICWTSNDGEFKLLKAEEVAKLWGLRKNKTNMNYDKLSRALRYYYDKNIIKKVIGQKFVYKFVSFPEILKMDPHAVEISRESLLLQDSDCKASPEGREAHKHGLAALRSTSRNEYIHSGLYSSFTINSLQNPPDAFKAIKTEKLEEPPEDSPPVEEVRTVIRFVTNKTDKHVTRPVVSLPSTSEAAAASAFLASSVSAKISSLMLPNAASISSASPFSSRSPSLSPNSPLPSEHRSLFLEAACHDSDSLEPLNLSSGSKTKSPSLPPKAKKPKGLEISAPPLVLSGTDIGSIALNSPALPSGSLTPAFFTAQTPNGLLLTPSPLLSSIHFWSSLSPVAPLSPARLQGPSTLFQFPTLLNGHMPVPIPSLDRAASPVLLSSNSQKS
As to conditions: protein: recombinant; tags: N-terminal GST; dsDNA, one strand shown. The method in brief: as §1

Assay [10] addresses T7, FEV (Homo sapiens, UniProt Q99581 1-238).
T7 sequence: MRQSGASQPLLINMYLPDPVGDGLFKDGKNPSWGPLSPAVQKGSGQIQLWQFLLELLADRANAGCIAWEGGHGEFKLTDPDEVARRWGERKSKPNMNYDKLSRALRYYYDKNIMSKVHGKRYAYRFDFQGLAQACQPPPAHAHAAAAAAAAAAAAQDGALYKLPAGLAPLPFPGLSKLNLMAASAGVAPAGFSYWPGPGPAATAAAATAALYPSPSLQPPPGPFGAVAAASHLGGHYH
As to conditions: protein: recombinant; tags: N-terminal GST; dsDNA, one strand shown. A digest of the protocol:
as §1

In assay [11] the target is ETV5 (Homo sapiens, UniProt P41161 1-510). To be noted: protein: recombinant; tags: N-terminal GST; dsDNA, one strand shown. The method in brief:
as §1

Assay [12] has as its target HSF1 (Homo sapiens, UniProt Q00613 1-529). To be noted: protein: recombinant; tags: N-terminal GST; chain copies: 3; dsDNA, one strand shown. A digest of the protocol:
as §1

For assay [13], the target named is T8, SPIC (Homo sapiens, UniProt Q8N5J4 1-248).
T8 sequence: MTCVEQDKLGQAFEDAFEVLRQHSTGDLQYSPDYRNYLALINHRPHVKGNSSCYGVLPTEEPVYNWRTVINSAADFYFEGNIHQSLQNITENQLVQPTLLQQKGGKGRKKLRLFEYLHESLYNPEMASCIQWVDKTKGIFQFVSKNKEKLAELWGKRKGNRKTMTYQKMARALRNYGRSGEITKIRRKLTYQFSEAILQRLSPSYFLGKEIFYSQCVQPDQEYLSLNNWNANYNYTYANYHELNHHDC
To be noted: protein: recombinant; tags: N-terminal GST; dsDNA, one strand shown. A digest of the protocol: as §1

Assay [14] has as its target ELF4 (Homo sapiens, UniProt Q99607 1-663). To be noted: protein: recombinant; tags: N-terminal GST; dsDNA, one strand shown. The method in brief:
as §1

For assay [15], the target named is T9, ELK4 (Homo sapiens, UniProt P28324-2 1-405).
T9 sequence: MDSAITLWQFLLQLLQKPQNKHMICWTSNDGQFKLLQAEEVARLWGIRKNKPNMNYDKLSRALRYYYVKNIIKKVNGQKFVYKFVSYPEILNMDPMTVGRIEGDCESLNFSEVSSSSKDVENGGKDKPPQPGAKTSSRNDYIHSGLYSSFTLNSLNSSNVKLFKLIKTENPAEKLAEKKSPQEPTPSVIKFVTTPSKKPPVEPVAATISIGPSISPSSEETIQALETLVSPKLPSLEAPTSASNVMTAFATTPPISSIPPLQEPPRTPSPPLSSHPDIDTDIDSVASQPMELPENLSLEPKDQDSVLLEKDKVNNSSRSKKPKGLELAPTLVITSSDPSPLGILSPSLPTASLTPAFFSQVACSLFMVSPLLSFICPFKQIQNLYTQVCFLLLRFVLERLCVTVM
As to conditions: protein: recombinant; tags: N-terminal GST; dsDNA, one strand shown. The method in brief: as §1

In assay [16] the target is T10, ETV2 (Homo sapiens, UniProt O00321 1-342).
T10 sequence: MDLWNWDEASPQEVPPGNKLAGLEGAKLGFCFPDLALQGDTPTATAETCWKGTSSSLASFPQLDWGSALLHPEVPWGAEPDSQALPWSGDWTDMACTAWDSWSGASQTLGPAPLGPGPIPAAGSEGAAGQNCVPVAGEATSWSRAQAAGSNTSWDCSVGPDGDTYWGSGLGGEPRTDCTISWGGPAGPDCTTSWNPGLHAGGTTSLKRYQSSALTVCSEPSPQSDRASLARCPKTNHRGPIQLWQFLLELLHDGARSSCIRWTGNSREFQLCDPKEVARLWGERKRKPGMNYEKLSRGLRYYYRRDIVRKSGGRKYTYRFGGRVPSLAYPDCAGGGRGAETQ
As to conditions: protein: recombinant; tags: N-terminal GST; dsDNA, one strand shown. The method in brief: as §1

Assay [17] addresses T11, ELF3 (Homo sapiens, UniProt P78545 1-371).
T11 sequence: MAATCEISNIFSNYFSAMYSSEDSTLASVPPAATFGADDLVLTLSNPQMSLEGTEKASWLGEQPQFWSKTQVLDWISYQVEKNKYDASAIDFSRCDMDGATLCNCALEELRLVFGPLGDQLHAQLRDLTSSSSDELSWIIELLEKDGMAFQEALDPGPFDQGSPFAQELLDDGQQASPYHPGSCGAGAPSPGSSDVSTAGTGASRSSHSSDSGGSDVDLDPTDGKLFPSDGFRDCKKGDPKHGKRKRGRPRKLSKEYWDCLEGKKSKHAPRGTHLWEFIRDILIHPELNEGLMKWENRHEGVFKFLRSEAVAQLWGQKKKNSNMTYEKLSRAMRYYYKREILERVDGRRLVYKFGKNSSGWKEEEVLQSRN
To be noted: protein: recombinant; tags: N-terminal GST; dsDNA, one strand shown. A digest of the protocol:
as §1

The target in assay [18] is CRX (Homo sapiens, UniProt O43186 1-299). As to conditions: protein: recombinant; tags: N-terminal GST; dsDNA, one strand shown. A digest of the protocol:
as §1

Assay [19] addresses ETV1 (Homo sapiens, UniProt P50549 1-477). To be noted: protein: recombinant; tags: N-terminal GST; dsDNA, one strand shown. The method in brief:
as §1

Chain of ETV5 (P41161 whole entry): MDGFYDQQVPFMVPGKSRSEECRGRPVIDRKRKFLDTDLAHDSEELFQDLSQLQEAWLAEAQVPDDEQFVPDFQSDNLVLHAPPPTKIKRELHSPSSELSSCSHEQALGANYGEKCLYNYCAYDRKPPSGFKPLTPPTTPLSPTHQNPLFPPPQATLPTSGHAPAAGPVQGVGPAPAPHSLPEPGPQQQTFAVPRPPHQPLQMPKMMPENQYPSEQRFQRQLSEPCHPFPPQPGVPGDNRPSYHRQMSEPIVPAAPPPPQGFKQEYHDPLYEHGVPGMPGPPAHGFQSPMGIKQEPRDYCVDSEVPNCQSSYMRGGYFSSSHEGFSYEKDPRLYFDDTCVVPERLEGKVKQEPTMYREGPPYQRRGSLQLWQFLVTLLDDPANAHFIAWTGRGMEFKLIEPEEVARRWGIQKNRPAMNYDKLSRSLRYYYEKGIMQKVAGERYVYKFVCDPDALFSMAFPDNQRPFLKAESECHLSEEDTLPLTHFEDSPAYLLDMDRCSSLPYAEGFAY
Chain of HSF1 (Q00613 whole entry): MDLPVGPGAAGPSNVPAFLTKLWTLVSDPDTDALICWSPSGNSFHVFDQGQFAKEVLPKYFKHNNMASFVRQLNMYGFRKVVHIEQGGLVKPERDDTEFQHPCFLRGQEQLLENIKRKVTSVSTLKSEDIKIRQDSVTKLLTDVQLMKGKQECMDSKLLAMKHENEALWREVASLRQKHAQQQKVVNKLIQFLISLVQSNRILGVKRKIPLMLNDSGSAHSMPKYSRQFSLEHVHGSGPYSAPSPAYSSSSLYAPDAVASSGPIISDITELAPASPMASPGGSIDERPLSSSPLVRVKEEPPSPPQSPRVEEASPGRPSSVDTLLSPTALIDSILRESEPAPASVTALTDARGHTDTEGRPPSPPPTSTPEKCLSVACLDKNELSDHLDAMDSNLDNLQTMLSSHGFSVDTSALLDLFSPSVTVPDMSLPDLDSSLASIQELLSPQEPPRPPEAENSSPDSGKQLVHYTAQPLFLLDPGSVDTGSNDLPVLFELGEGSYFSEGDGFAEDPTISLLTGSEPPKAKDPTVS
Chain of CRX (O43186 whole entry): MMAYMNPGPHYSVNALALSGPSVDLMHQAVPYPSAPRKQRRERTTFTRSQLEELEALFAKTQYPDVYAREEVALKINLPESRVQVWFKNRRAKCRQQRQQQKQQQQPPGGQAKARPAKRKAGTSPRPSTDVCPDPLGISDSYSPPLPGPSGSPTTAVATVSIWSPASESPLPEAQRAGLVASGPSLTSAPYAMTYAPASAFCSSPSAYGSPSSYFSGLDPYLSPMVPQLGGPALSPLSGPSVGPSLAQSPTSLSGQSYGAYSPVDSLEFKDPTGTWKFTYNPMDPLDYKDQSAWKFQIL
Chain of ELF4 (Q99607 whole entry): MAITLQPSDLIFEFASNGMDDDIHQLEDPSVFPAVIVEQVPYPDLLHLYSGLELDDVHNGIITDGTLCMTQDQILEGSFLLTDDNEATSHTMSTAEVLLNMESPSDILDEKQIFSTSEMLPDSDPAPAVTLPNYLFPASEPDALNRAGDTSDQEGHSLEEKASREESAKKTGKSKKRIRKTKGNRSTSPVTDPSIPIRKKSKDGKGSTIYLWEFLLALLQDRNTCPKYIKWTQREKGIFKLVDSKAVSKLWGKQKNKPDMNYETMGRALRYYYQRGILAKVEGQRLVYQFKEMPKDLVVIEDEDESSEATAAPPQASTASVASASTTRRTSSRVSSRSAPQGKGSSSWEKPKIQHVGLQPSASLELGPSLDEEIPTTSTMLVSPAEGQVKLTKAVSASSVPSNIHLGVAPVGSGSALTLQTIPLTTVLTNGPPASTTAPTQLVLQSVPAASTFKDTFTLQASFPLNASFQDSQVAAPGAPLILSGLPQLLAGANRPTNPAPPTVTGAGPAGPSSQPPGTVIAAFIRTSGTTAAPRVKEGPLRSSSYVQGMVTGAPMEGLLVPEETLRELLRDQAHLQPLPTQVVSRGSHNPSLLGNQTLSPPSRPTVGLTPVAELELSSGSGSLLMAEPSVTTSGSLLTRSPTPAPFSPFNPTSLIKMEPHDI
Chain of ETV1 (P50549 whole entry): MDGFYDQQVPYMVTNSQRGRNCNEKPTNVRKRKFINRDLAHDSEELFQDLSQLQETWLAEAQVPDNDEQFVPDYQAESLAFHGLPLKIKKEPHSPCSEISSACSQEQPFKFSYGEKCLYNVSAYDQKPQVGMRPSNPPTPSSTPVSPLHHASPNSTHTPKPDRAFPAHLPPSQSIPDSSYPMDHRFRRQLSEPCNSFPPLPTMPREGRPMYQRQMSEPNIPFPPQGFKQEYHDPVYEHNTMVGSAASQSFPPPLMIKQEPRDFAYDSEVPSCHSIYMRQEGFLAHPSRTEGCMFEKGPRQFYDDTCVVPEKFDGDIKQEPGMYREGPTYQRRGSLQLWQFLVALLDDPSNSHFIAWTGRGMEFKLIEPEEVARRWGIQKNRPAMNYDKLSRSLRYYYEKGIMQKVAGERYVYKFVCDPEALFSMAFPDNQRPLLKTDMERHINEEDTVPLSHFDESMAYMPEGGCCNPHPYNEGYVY

Turning to TTTTGA, the binding signal is 1.13 fold enrichment (6-mer frequency, TF over GST control) in assay [1]; 1.18 fold enrichment (6-mer frequency, TF over GST control) in assay [2]; 1.13 fold enrichment (6-mer frequency, TF over GST control) in [3]; 1.11 fold enrichment (6-mer frequency, TF over GST control) in [4]; 1.17 fold enrichment (6-mer frequency, TF over GST control) in assay [5]; 1.17 fold enrichment (6-mer frequency, TF over GST control) in [6]. The binding signal is 1.13 fold enrichment (6-mer frequency, TF over GST control) in [7]; 1.04 fold enrichment (6-mer frequency, TF over GST control) in [8]; 1.06 fold enrichment (6-mer frequency, TF over GST control) in [9]; 1 fold enrichment (6-mer frequency, TF over GST control) in assay [10]; 1.19 fold enrichment (6-mer frequency, TF over GST control) in [11]; 1.12 fold enrichment (6-mer frequency, TF over GST control) in [12]. The binding signal was 1.21 fold enrichment (6-mer frequency, TF over GST control) in [13]; 1.19 fold enrichment (6-mer frequency, TF over GST control) in assay [14]; 1.22 fold enrichment (6-mer frequency, TF over GST control) in assay [15]; 1.2 fold enrichment (6-mer frequency, TF over GST control) in [16]; 1.25 fold enrichment (6-mer frequency, TF over GST control) in [17]; 1.17 fold enrichment (6-mer frequency, TF over GST control) in [18]. Also, the binding signal in assay [19] was 1.13 fold enrichment (6-mer frequency, TF over GST control).
